The values below come from PubChem BioAssay (NCI).

The structures appear in SMILES notation. The panel holds about 83,000 compounds, 20% with a hit somewhere; the sample as a whole holds those more often.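 Plates (96-well) were seeded with cells, treated with compound at one concentration, and incubated for 48 hours before percent growth was determined.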 A number with no mark means an inactive call. Activity calls are given as the source filed them. How the source made its calls: active means growth percent below 10; inactive means the rest.

The test system of the assay is KM12 colon. The experiment in a line: NCI-60 one-dose screen, 48 h (100 = growth as untreated, 0 = no growth, -100 = all killed). The following applies: 10 µM unless noted.
Regarding `Cc1csc(/N=C(N)/N=C(\N)c2cccs2)n1`, the growth was 97.8%. Regarding `COC(=O)c1ccc(NC2=C(Cl)C(=O)c3nc(C)ccc3C2=O)cc1`, the growth is 50.3%. On to `CSc1ccc(/C(=N/N=C(N)N)c2ccc(Cl)cc2)cc1`, for which the growth is 5.79% (active). As for `NNc1nnc2nc(Nc3ccccc3)nc(Nc3ccc(S(N)(=O)=O)cc3)n12`, the figure is 103%; as for `CNC(=O)Nc1ccc(Nc2cc(-c3ccc(-n4cccn4)cc3)[nH]n2)c(C)c1`, 101%; as for `COc1cc(NC(=O)Nc2cccc(-c3cc(=O)c4c(OC)c(OC)c(OC)cc4o3)c2)cc(OC)c1OC`, 38.7%.
